Experimental data published in the supplement of paper PMC8728848.
Shown is part of a subset that was picked to be rich in the strongest signals.

Columns and labels:
Experiment in all cases: glycan array binding signal (z-score within array); higher = stronger binding
Settings in all cases: glycan notation: IUPAC condensed, linker removed
[1] = molecular target: Gal(b1-4)GlcNAc(b1-3)Gal(b1-4)GlcNAc(b1-3)Gal(b1-4)GlcNAc(b1-3)Gal(b1-4)GlcNAc(b1-3)Gal(b1-4)GlcNAc(b1-3)Gal(b1-4)GlcNAc(b1-2)Man(a1-3)[Gal(b1-4)GlcNAc(b1-3)Gal(b1-4)GlcNAc(b1-3)Gal(b1-4)GlcNAc(b1-3)Gal(b1-4)GlcNAc(b1-3)Gal(b1-4)GlcNAc(b1-3)Gal(b1-4)GlcNAc(b1-2)Man(a1-6)]Man(b1-4)GlcNAc(b1-4)GlcNAc
In short: (§1)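 The Consortium for Functional Glycomics database supplied 3228 glycan arrays, of which those lacking an available protein sequence were dropped. The binding signal, a within-array Z-score, was averaged across arrays of the same protein sequence and across linkers. Negative scores can be read as non-binding.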

Gal(b1-6)Gal = molecular target: Gal(b1-6)Gal
In short: as §1

Gal3S(b1-3)GlcNAc = molecular target: Gal3S(b1-3)GlcNAc
In short: as §1

[2] = molecular target: Gal3S(b1-4)[Fuc(a1-3)]GlcNAc6S
In short: as §1

Gal6S(b1-3)GlcNAc = molecular target: Gal6S(b1-3)GlcNAc
In short: as §1

Gal6S(b1-4)Glc6S = molecular target: Gal6S(b1-4)Glc6S
In short: as §1

[3] = molecular target: GlcNAc(a1-3)Gal(b1-4)GlcNAc
In short: as §1

[4] = molecular target: GlcNAc(b1-2)Gal(b1-3)GalNAc
In short: as §1

[5] = molecular target: GlcNAc(b1-2)Man(a1-3)[GlcNAc(b1-4)][GlcNAc(b1-2)Man(a1-6)]Man(b1-4)GlcNAc(b1-4)GlcNAc
In short: as §1

GlcNAc(b1-3)Gal = molecular target: GlcNAc(b1-3)Gal
In short: as §1

[6] = molecular target: GlcNAc(b1-4)GlcNAc(b1-4)GlcNAc(b1-4)GlcNAc(b1-4)GlcNAc
In short: as §1

[7] = molecular target: Man(a1-2)Man(a1-6)[Man(a1-3)]Man(a1-6)[Man(a1-2)Man(a1-2)Man(a1-3)]Man(b1-4)GlcNAc(b1-4)GlcNAc
In short: as §1

[8] = molecular target: Man(a1-3)[Man(a1-6)]Man(a1-6)[Man(a1-3)]Man(b1-4)GlcNAc(b1-4)GlcNAc
In short: as §1

[9] = molecular target: Neu5Ac(a2-3)Gal(b1-3)GalNAc6S
In short: as §1

[10] = molecular target: Neu5Ac(a2-3)Gal(b1-3)GlcNAc(b1-3)Gal(b1-3)GlcNAc
In short: as §1

[11] = molecular target: Neu5Ac(a2-3)Gal(b1-3)[Neu5Ac(a2-6)]GalNAc
In short: as §1

[12] = molecular target: Neu5Ac(a2-3)Gal(b1-4)GlcNAc(b1-6)[Neu5Ac(a2-3)Gal(b1-3)]GalNAc
In short: as §1

[13] = molecular target: Neu5Ac(a2-3)Gal(b1-4)[Fuc(a1-3)]GlcNAc(b1-3)Gal
In short: as §1

[14] = molecular target: Neu5Ac(a2-6)Gal(b1-4)GlcNAc(b1-2)[Neu5Ac(a2-6)Gal(b1-4)GlcNAc(b1-6)]Man(a1-6)[Neu5Ac(a2-6)Gal(b1-4)GlcNAc(b1-2)Man(a1-3)][GlcNAc(b1-4)]Man(b1-4)GlcNAc(b1-4)GlcNAc
In short: as §1

[15] = molecular target: Neu5Ac(a2-6)Gal(b1-4)GlcNAc(b1-3)Gal(b1-4)GlcNAc(b1-3)[Neu5Ac(a2-6)Gal(b1-4)GlcNAc(b1-3)Gal(b1-4)GlcNAc(b1-6)]GalNAc
In short: as §1

[16] = molecular target: Neu5Ac(a2-6)GlcNAc(b1-4)GlcNAc
In short: as §1

[17] = molecular target: Neu5Ac(a2-8)Neu5Ac(a2-3)[GalNAc(b1-4)]Gal(b1-4)Glc
In short: as §1

B1: rCnSL-A (Clitocybe nebularis) (protein)
chain: VNPNLPGPNDVFVGFRGTNNIVGAIYEKDGIKDTPLNNGADAEMGPGSYITDGLFTARIFASGSAGNNPGTTATVCKIYASGVQWRGAPKGYIPVAYFGNGPTAEQRRQTYLRTLGLPGTAIRFGNLNTNPGQGPTAPRQMVVPPGPLRSLLKASCFPAADTRLPQTLHYFEKRVDWNIITAADSQTWGH
[1]
  glycan array binding signal (z-score): 7.72
Gal(b1-6)Gal
  glycan array binding signal (z-score): -0.201
Gal3S(b1-3)GlcNAc
  glycan array binding signal (z-score): -0.252
[2]
  glycan array binding signal (z-score): -0.25
Gal6S(b1-3)GlcNAc
  glycan array binding signal (z-score): -0.309
Gal6S(b1-4)Glc6S
  glycan array binding signal (z-score): -0.241
[3]
  glycan array binding signal (z-score): -0.253
[4]
  glycan array binding signal (z-score): -0.27
[5]
  glycan array binding signal (z-score): -0.223
GlcNAc(b1-3)Gal
  glycan array binding signal (z-score): -0.22
[6]
  glycan array binding signal (z-score): -0.217
[7]
  glycan array binding signal (z-score): -0.138
[8]
  glycan array binding signal (z-score): -0.237
[9]
  glycan array binding signal (z-score): -0.234
[10]
  glycan array binding signal (z-score): -0.25
[11]
  glycan array binding signal (z-score): -0.305
[12]
  glycan array binding signal (z-score): -0.165
[13]
  glycan array binding signal (z-score): -0.229
[14]
  glycan array binding signal (z-score): -0.269
[15]
  glycan array binding signal (z-score): 0.406
[16]
  glycan array binding signal (z-score): -0.287
[17]
  glycan array binding signal (z-score): -0.246
